# Screens from PubChem.
# TDP1 cell CPT = growth inhibition of DT40 Tdp1-/-;hTDP1 cells with camptothecin (screen for TDP1 inhibitors); chicken DT40 Tdp1-/-;hTDP1 cells + 20 nM CPT, ATP luminescence, 48 h; Potency, µM (titrated, usually from 46.2 µM), most hits filed as inhibitors; 420,000 compounds, 12% hits; AID 686979; further: nearly all actives have a fitted effect of over 55% in size
#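 Chicken DT40 Tdp1-/- cells stably complemented with human TDP1 were seeded at 400 cells/well in medium containing 20 nM camptothecin, exposed to pin-transferred compounds, and grown at 37 °C for at least 48 hr. Viability was read as ATP luminescence.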
# IL1B secr inh = inhibitors of inflammasome signaling (IL-1 beta secretion); THP-1 LPS/ATP IL-1B secretion, AlphaLISA, 16 h; hits give low values; activity change, % at 57.5 µM; 360,000 compounds, 4.7% hits; AID 743279; in the data active means activity change below about -50%; inconclusive means mostly about -30% to -49%
#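 THP-1 cells pretreated 1 hr with compounds (up to 57.5 uM final), then stimulated with LPS (250 ng/mL final) plus ATP (1.25 mM final); secreted IL-1B measured by AlphaLISA after 16 hr, decreased signal indicating inhibition.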
# ClpP mod = qHTS Assay for Activators of ClpP | ATP-dependent Clp protease proteolytic subunit (Bacillus subtilis (strain 168)), P80244 | purified B. subtilis ClpP, FRET peptide cleavage, 20 min | Potency, µM (titrated, usually from 57.5 µM) | 340,000 compounds, 1.9% hits; active means well fitted falling curve with a large enough effect; inconclusive means small, poorly fitted or top-dose-only effect; inactive means no such curve, though single readings can be large or run the other way; further: the source files actives as falling curves though it sought activators and does not explain the sign; nearly all actives have a fitted effect of over 65% in size
#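 Purified B. subtilis ClpP, 10 microg/mL final in Tris/HCl pH8 with KCl, BSA, glycerol and Tween-20, cleaved an Abz/nitrotyrosine-quenched decapeptide. Fluorescence (ex 320, em 430) was read at 0 and 20 min at room temperature. Delta was normalized to 5.8 microM ADEP and DMSO/no-enzyme controls.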
# D3 ag = activates the human D3 dopamine receptor; P35462; 410,000 compounds, 0.58% hits; AID 652048; max activation, %; D3R DiscoveRx beta-arrestin cells, luminescence, 90 min; in the data active means max activation above about 30%
#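 Agonist mode: compounds and dopamine controls were applied to plated cells for 90 min at 37 degrees C after an overnight attachment at 1500 cells/well. Luminescent read-out followed 30 - 60 minutes at room temperature with DiscoveRx detection reagent.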
# DRD3 antagonist = blocks the human D3 dopamine receptor; P35462; D3R cells, DiscoveRx beta-arrestin luminescence, antagonist mode; hits give low values; max response, negative = inhibition, %; 360,000 compounds, 2.5% hits; AID 652054; in the data active means max response below about -50%; inconclusive means no clear call, values can overlap the other calls
#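 Cells plated overnight at 1500 cells/well, then exposed to library compounds with dopamine controls for 90 minutes at 37 degrees C. DiscoveRx reagent added for 30–60 minutes at room temperature; luminescence read, quantitative HTS format.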
# TDP1 cell noCPT = qHTS for Inhibitors of human tyrosyl-DNA phosphodiesterase 1 (TDP1): qHTS in cells in absence of CPT. DT40 Tdp1-/- hTDP1 cells, no CPT, ATP luminescence, 48 h. Potency, µM (top dose mostly 46.2 µM), actives largely listed as inhibitors. 420,000 compounds, 15% hits. AID 686978, 2013; further: nearly all actives have a fitted effect of over 55% in size
#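 Cells were dispensed at 400 per well, compounds added by pin tool, plates incubated ≥48 hr at 37 °C, then CellTiter-Glo added for 30 min at room temperature before luminescence reading. Line: DT40 Tdp1-/- complemented with hTDP1; camptothecin omitted.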
# Numbers stand for hits; – = inactive; ? = inconclusive; · = no result shown; [ ] = another dose, or the depositor's remark. Only some compounds are listed: those with a hit (about 21% of all), similar ones and a draw of the others. Unless noted, the call rests on the fitted dose curve; in most records, active means well fitted inhibition curve with a large enough effect; inconclusive means small, poorly fitted or top-dose-only effect; inactive means flat fitted curve, though single readings scatter.
SMILES,TDP1 cell CPT,IL1B secr inh,ClpP mod,D3 ag,DRD3 antagonist,TDP1 cell noCPT
O=C1c2ccccc2C2=Nc3ccccc3SC(c3cccc(F)c3)C12 (centres undefined),16µM,–,–,–,–,16µM
O=C(Nc1ccc(F)cc1)Nc1nnc(COc2ccccc2F)s1,15µM,-166,·,–,–,16µM
Cc1cc(C)nc(N/C(=N\S(=O)(=O)Cc2ccccc2)Nc2cccc(Cl)c2C)n1,?,–,–,–,–,?
Cc1ccc2nc(C)cc(C(=O)N3CCCC(N4CCN(c5ccccc5C)CC4)C3)c2c1 (centres undefined),15µM,–,–,–,–,?
O=[N+]([O-])c1cc(S(=O)(=O)NCCN2CCOCC2)ccc1Cl,–,-83.7,·,–,–,–
CN(C(=O)c1cccc(NC(=O)Cc2ccc([N+](=O)[O-])cc2)c1)C1CCCC1,23µM,–,–,–,–,26µM
CC1(c2ccc3ccccc3c2)NC(=O)N(CC(=O)N2CCN(S(=O)(=O)c3ccccc3F)CC2)C1=O (centres undefined),?,–,–,–,–,23.1µM
CN(C)CC(C)(C)CNC(C(=O)Nc1ccc(Cl)cc1C(F)(F)F)c1ccccc1 (centres undefined),–,?,–,–,–,–
O=C(Oc1cc(=O)oc2ccccc12)c1ccccc1,2.6µM,–,–,–,–,2.3µM
c1ccc(-c2ccccc2OCCCN2CCCC2)cc1,–,?,–,–,-71,?
Cc1cc(C)c2nc(N3CCCN(C(=O)c4ccco4)CC3)c(C#N)cc2c1,?,?,–,–,?,?
COc1cccc(-c2nc(CS(=O)(=O)CC(=O)Nc3ccc(C(C)=O)cc3)c(C)o2)c1,?,–,–,–,–,?
Cc1cc2c(cc1S(=O)(=O)N(CCN(C)C)Cc1ccccc1)OCC(=O)N2,13µM,·,–,–,·,?
CC(C)C[C@H](NC(=O)c1nc[nH]c1C(=O)NCc1ccccc1)C(=O)OCc1ccccc1,?,–,–,–,-53,?
CCOC(=O)c1c(-c2ccccc2)oc2ccc(NS(=O)(=O)c3ccc(OC)cc3)cc12,4.6µM,·,–,–,·,3.3µM
Cc1nnc(SCC(=O)NCC2CCCO2)n1Cc1ccccc1 (centres undefined),–,–,·,78,–,–
CC(C)(C)OC(=O)[C@H](Cc1ccccc1)NC(=O)c1nc[nH]c1C(=O)N1CCN(C(=O)OC(C)(C)C)CC1,?,–,–,–,–,–
Cc1ccc(Sc2c(C)nn(C(C)(C)C)c2OC(=O)C(C)(C)C)cc1,–,·,–,–,·,?
FC(F)(F)c1cccc(-n2cc(-c3ccccc3)[nH]c2=S)c1,?,–,–,–,–,?
CCOC(=O)c1cnc2c(C)c(Cl)ccc2c1N1CCN(CC)CC1,?,-82,–,–,–,?
O=C(CCS(=O)(=O)c1ccccc1)Nc1nc2cc3c(cc2s1)OCO3,?,-52,–,–,–,?
COc1cc(OC)c(C=Cc2ccncn2)c(OC)c1,–,–,–,–,–,?
COc1ccc(NC(=O)CSc2nc3ccccc3nc2N2CCCC2)c(OC)c1,?,–,–,–,–,?
COc1ccc(N2CCN(CCCn3c(=S)[nH]c4ccccc4c3=O)CC2)cc1,?,–,–,–,-75,?
CN1CCN(CCc2nc3cc(NC(=O)COc4ccc(Cl)cc4)ccc3n2C)CC1,?,–,–,–,–,?
SMILES,TDP1 cell CPT,IL1B secr inh,ClpP mod,D3 ag,DRD3 antagonist,TDP1 cell noCPT
Cc1cnc(CNc2ccnc(-c3ccccc3Cl)n2)cn1,–,·,·,·,·,–
COC(=O)C1=C(C)N(C)C(C)=C(C(=O)OC)C1c1ccc(Cl)cc1,–,–,–,–,–,?
Cc1ccc(C(C)C)c(OCC(=O)NNC(=O)Nc2ccccc2)c1,–,-76,·,–,–,?
COc1ccc(C(=O)/C(C#N)=N/Nc2ccc([N+](=O)[O-])cc2)cc1,0.58µM,–,–,–,?,0.52µM
Cc1ccc(NC(=O)C2CCCC2)c(Br)c1,–,–,·,–,–,–
Cc1cn(S(=O)(=O)c2ccc(F)c(Cl)c2)cn1,–,·,–,–,·,–
Cc1ccc(NC(=O)C(=O)NCC(c2cccnc2)N2CCc3ccccc3C2)cc1 (centres undefined),21µM,·,–,–,·,16µM
Cc1cc2nc(-c3cccc(NC(=O)COc4ccc(C(C)C)cc4)c3)oc2cc1C,21µM,·,?,–,·,16µM
COc1ccc(/C(O)=C/C(=O)C(=O)NNC(=O)c2ccccc2)cc1,–,–,·,–,–,–
CC(C)n1cc(CN2CCCC(CO)(Cc3cccc(Cl)c3)C2)cn1 (centres undefined),–,–,·,–,–,–
CCN(CC)c1ccc(/C=C2\SC(N)=NC2=O)cc1,–,–,·,–,–,–
O=C(Nc1cccnc1)c1ccc(-c2ccccc2)cc1,–,–,–,–,–,?
Cn1c(=O)c2cc(NC(=O)NCc3ccc(F)cc3)ccc2n1C/C=C/c1ccccc1,8.2µM,–,–,–,–,9.2µM
COc1ccc(S(=O)(=O)n2nc(-c3cc(OC)c(OC)c(OC)c3)cc2N)cc1OC,–,–,–,–,–,?
CC(=O)NCCC(=O)Nc1cc(S(=O)(=O)N2CCCCC2)ccc1Oc1ccccc1,–,–,–,–,–,–
COc1ccccc1N(CC(=O)Nc1ccc(Br)cc1F)S(=O)(=O)c1cccs1,?,-54,·,–,–,?
Cc1ccc(Cl)cc1NC(=O)c1ccc(NC(=O)N2CCSc3ncccc32)cc1,?,·,32µM,–,·,21µM
O=C1c2cccc3cccc(c23)C(=O)N1c1nncs1,–,–,15.8µM,–,–,?
COc1ccc(/C=C/C(=O)OCC(=O)c2ccc3c(c2)NC(=O)CO3)c(OC)c1,–,-52,–,–,–,–
COC[C@H]1CCCN1[C@@H]1CS(=O)(=O)N[C@H]1COCc1ccccc1,–,–,–,–,–,–
COc1ccc(C)cc1NC(=O)c1ccc2c(c1)CCN2S(=O)(=O)c1ccc(Cl)cc1,–,·,–,–,·,–
Cc1ccccc1OCc1nc2ccc(S(=O)(=O)N3CCOCC3)cc2[nH]1,?,–,–,–,–,–
COc1cc(=O)n2c(c1C(=O)NCc1ccco1)CCN(C(=O)c1cccnc1SC)CC2,–[9.04 µM],·,·,·,·,–
